This note sets out measurements from the supplement of paper PMC6555819.

This test relates to VDR:RXRa (NR concentration 270 nM, RXRa partner concentration 90 nM). Briefly: PBM binding z-score (relative to random genomic background probes); higher = stronger binding; sequences stand for … in GC…GCGATTGACAGCGTAGAATGAAGG
As to the method: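 Protein-binding microarray (Agilent 4x180K custom design, double-stranded 60-nt probes: 5' GC cap, 34-nt variable region, 24-nt constant primer region; full probe sequence given). Purified or IVT nuclear receptor:RXRα heterodimers (3:1 NR:RXRα, mostly 270:90 nM) or homodimers were incubated for 1 h in PBS with 2% milk and no ligand, then detected with Alexa488 antibodies. Fluorescence from o1-orientation probes (~5 replicates averaged) was converted to z-scores against 500 random hg19 background probes. Variable regions are seed direct-repeat (DR0–DR5) sites, all their single-nucleotide variants and half-site ablations.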
For CGTCCAAGGTCAGCACGTCAGTGAAAGCGACGTG, the PBM binding z-score amounted to 2.46.

With CCTCGGAAGACAACAGGAGGTCAGAGCTGCCAGA, the PBM binding z-score amounted to 1.5.

As for CAAACTAGGTCACCGGAAGGGCAAAGTCCGCATG, the PBM binding z-score came to 3.81.

For the sequence CAAACTAGGTCACCGAGGTCAAAGTCCGTGCGTA, the PBM binding z-score came to 8.34.

For the sequence CTCGAATGGTCGTGCTCAGGTGAGTATACCAAAC, the PBM binding z-score was -0.155.

Take ATCTCTAGGTAACACTCAGTTCAGTGAAGAACGC: the PBM binding z-score is 1.97.

Sequence GAGACAGGGTCAGCTAGAGGCCAGAGTATGGAAA displayed a PBM binding z-score of 3.22.

On to CGTCAAAGTTCAACTAAGGTAACGTGAAGCACGC, for which the PBM binding z-score is 4.37.

For the sequence CCTTACGGGTCACTCCAGGTTAGAGCATCGGAGT, the PBM binding z-score was 3.65.

Sequence TCAGACAGGTCAAGGTAACTCAGGTACGCAGTCG registered a PBM binding z-score of 3.09.

The sequence CGTCCAAGGTCAGCAGGTCAATGAAAGCGACGTG gave a PBM binding z-score of 4.68.

For the sequence GCATATAGGTAATACATGGTGAAAGTCCGATTGT, the PBM binding z-score is -0.0137.

Consider TTACCAAGGTGAGCTGAGGTAGTTGATCCAACTC, for which the PBM binding z-score was -0.45.

AGCTCTAGGTAAAGTTCAGTGAAAGATCGATAGA: the PBM binding z-score is 1.08.

Take GCAGACCGGTGAAACGCAGGTAACTCAGGGTGGC: the PBM binding z-score was -0.857.

TCATATAGGTAAACAGGTGAAAGTACGTAAGTTA gave a PBM binding z-score of 1.48.

Regarding CGTCCAAGGTCAGCAGGTCAGTCAAAGCGACGTG, the PBM binding z-score turned out to be 4.02.

On to ACTAGCAGGCCAACTTTGGGTCACTCAAACAAAG, for which the PBM binding z-score amounted to 0.536.

For GCATACAGGTAATACAAGGTGAAAGTCCGATTGT, the PBM binding z-score stood at 0.492.

As for ACTCGGAGGACAAAGCTCAGAGCTACGCCAGTGA, the PBM binding z-score was -0.859.

In turn, CCTTACGGGTCAATGACAGGTTATAGCATTTGGA returned a PBM binding z-score of 3.29.

TGGCAAAGTTCAAAGGTAACGTAAGTATCCACAC registered a PBM binding z-score of 5.01.

In turn, CGTAGCAGGCCAGGGTCACTCAAGCATTTCGCTT returned a PBM binding z-score of 2.59.

TCATATAGGTAAAGGTGAAAGACGAACGATATGA yielded a PBM binding z-score of 0.914.

On to TAGCCTAGGGCAGATCGGGCCAGTATACGCTATA, for which the PBM binding z-score is -0.562.

Regarding TCCAGTTGGTCACGGAGGTCACACACGACGGGTA, the PBM binding z-score amounted to 5.75.

Take GGAACGAGGGCAAATTGATAGCAGAGTTTGATGG: the PBM binding z-score amounted to 0.922.

For the sequence GATACAGGGTCAGGGCCAGAGTACGCGTATTGAT, the PBM binding z-score came to 3.14.

Sequence ACTATTGGTTGAGACGAGGGCAACCGATAGGTTG showed a PBM binding z-score of 0.873.

CGAACTAGGTCATCCGGGACAGTGAATACATTGA: the PBM binding z-score is 4.04.

Regarding TCGAGTAAGTTAGGGGCATTCAGAATGGCGTCGA, the PBM binding z-score came to 0.425.

Take CGAACTAGGTCAGAATAGGACAGTGAAGGATGAT: the PBM binding z-score was determined as 0.491.

With TAGCCTAGGTAATGGGCCAGTATACCACGCGAAC, the PBM binding z-score was -0.466.

AATACAGGGTCACTAGGCAAGAGTAGGTACGAAT had a PBM binding z-score of 3.97.

CGTCCAAGGTCAGAGAGATCAGTGAATGCCGAGT registered a PBM binding z-score of 3.72.

Turning to CCTCGGAGGACAGAAGGTCAGAGGTGTCCGCTTT, the PBM binding z-score was found to be 1.24.

The sequence GCTTACGGGTCAAAGGATATAGCATGAATAGAAT yielded a PBM binding z-score of 3.16.

In turn, CTACCAAGGTGAACACGGTCGTTGATTACTATTC had a PBM binding z-score of 3.01.

With AGATCGAGGGCACGCTGAGTTGATAGCAGAGTAG, the PBM binding z-score was 1.85.

CTACCAAGGGGAACAAGGTCGTTGATTACTATTC yielded a PBM binding z-score of 3.86.
